Source: PubChem BioAssay AID687 (PCMD, 2007)
Among all 33,000 compounds or so, about 95 (0.3%) were called active.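 The calls were made as follows: active = inhibition above 40% in the primary screen; inactive = the rest.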 The sample as a whole holds a higher share of actives than the screen did.

The compounds below were run against Coagulation factor XI (Homo sapiens) (UniProt P03951) (assay: human FXIa protease inhibitors, primary screen, biochemical, single compound per well (AID 687;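 also: 0% = enzyme without compound and 100% = blank wells lacking enzyme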)). Settings: purified human FXIa, fluorogenic AMC substrate cleavage; at 10 µM; stronger effect = higher value.
Chain of Coagulation factor XI (Homo sapiens) (P03951 19-387 limits assumed): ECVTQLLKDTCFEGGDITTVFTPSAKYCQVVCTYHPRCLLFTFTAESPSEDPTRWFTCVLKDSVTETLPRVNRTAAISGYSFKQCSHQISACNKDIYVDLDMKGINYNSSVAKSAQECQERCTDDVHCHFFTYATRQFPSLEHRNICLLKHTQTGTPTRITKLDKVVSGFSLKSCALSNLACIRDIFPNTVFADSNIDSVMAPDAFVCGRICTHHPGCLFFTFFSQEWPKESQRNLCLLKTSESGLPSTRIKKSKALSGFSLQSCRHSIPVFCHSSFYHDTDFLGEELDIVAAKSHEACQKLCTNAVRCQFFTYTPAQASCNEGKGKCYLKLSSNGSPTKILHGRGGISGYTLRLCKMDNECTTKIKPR
Chain of Coagulation factor XI (Homo sapiens) (P03951 388-625 limits assumed): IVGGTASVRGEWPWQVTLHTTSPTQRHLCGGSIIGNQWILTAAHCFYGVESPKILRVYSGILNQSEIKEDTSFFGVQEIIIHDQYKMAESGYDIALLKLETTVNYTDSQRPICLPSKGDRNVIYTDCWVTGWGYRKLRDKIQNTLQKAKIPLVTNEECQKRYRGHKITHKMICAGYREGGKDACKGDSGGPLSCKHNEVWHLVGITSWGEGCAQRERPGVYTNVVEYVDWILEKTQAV

inhibition, inactive:
C=CCn1c(SCc2c(C)noc2C)nc2sc3c(c2c1=O)CCC(C)C3 (stereo unspecified) -0.06%
COc1ccc(-n2nc3c(c2NC(=O)Cc2cccc(C)c2)CS(=O)C3)cc1 (stereo unspecified) 4.35%
Cc1cc(=O)oc2ccc(OCC(=O)O)cc12 -9.94%
Cc1cccc(Cn2c(SCCO)nc3c2c(=O)n(C)c(=O)n3C)c1 -5.34%
Cc1cc(C(=O)Nc2c(C)nn(Cc3ccccc3)c2C)on1 9.91%
Cc1ccc(-c2csc(NC(=O)c3cccs3)n2)cc1 -11.7%
CCOc1ccc(S(=O)(=O)N2CCCCCC2)c2ccccc12 -9.47%
Cc1cccc(N2CCN(S(=O)(=O)c3ccc4[nH]c(=O)c(=O)[nH]c4c3)CC2C)c1 (stereo unspecified) -6.46%
Cc1nnc(SCC(=O)N2CCc3ccccc3C2)s1 21.3%
COCCCNC(=O)C1CC(=O)N(CCc2ccccc2)C1 (stereo unspecified) 7.75%
Cc1ccc(S(=O)(=O)c2c(COC(=O)c3cccc(Cl)c3)c(-c3ccccc3)nn2C)cc1 6.1%
COC(=O)C(C(=O)Nc1cccc(C)n1)C1CCCCCC1 (stereo unspecified) -11.6%
O=C1CSC(c2ccc(Cl)cc2)N1 (stereo unspecified) -2.99%
CCOc1ccc(C(=O)NCCCN2CCCC2=O)cc1 -9.62%
Cc1ccc(C(=O)N2CCN(C3CCCCC3)CC2)s1 -2.79%
Cc1cc(C)n(-c2nnc(C)n2NC(=O)c2cccc(Cl)c2)n1 -1.74%
O=C(Nc1ccc(Sc2ccc(Br)cc2)cc1)c1ccco1 5.67%
COc1ccc(N2CCN(C(=O)CNC(=O)c3ccc(C(C)(C)C)cc3)CC2)cc1 0.23%
COc1ccc(N/N=C2/CCCCC2=O)cc1 19.4%
O=C(CN1CCCCCC1)N1c2ccccc2Sc2ccc(C(F)(F)F)cc21 2.04%
Cn1nnnc1SCC(=O)N1CCN(C(c2ccccc2)c2ccccc2)CC1 -3.99%
Cc1cc(C)nc(N2C(=O)CC(Cc3ccccc3)C2=O)n1 (stereo unspecified) -0.09%
CCOc1c(Cl)cc(/C=N/O)cc1OC -2.81%
CCOC(=O)C1=C(C)NC2=C(C(=O)CC(C)(C)C2)C1c1ccsc1 (stereo unspecified) 1.22%
COC(=O)C1CCN(CC(N)=O)CC1 -11.2%
COC(=O)c1cccc(N(C(=O)c2ccco2)C(C(=O)NC2CCCC2)c2ccco2)c1 (stereo unspecified) -11.4%
CCCC(O)(c1ccc(OC)cc1)C(CN(C)C)c1ccccc1 (stereo unspecified) -1.37%
COC(C)(C)[C@]12CC(O)(C(C)C)ON1[C@H]1CCCCC1N2O (stereo partly specified) 0.57%
CCOc1ccc(-c2nc(C)sc2CC(=O)O)cc1 -1.47%
COc1ccc(N2CCN(C(=O)CCc3nc(-c4ccc(C)cc4)no3)CC2)cc1 8.76%
CCCC(=O)C1CCN(Cc2ccccc2)CC1 9.51%
COc1ccc(C(=O)CSc2nccc(=O)[nH]2)cc1 4.89%
O=C(c1ccc(CN2CCOCC2)cc1)N1CCN(c2ccccc2F)CC1 3.59%
COc1ccc(NC(=S)N2N=CCC2c2ccccc2)cc1 (stereo unspecified) 0.63%
COc1cc(S(=O)(=O)N(Cc2cccs2)C2CC2)ccc1-n1cnnn1 6.31%
CCn1c(SCC(=O)Nc2ccc(OC)c(OC)c2)nnc1-c1c[nH]c2ccccc12 7.43%
COc1ccc(C(=O)NNC(=O)c2cnccn2)cc1[N+](=O)[O-] -1.41%
CCC(=O)NC(Nc1nc2ccc(C)cc2s1)(C(=O)OC)C(F)(F)F (stereo unspecified) 0.39%
COC(=O)c1ccc(CSc2ccc3nnc(-c4ccccc4)n3n2)o1 1.01%
CCOc1ccc(C(O)Cc2nc3ccccc3n2C)cc1 (stereo unspecified) 4.61%
COc1ccc(CCN(C)CCN2C(=O)c3ccccc3C2=O)cc1OC -0.63%
